Measured values reported in PubChem BioAssay (Tox21).
Inconclusive results are not listed. Activity calls are given as the source filed them. The call rests on the fitted dose curve; in most records, active means well fitted cell-killing curve with a large enough effect in the repeat runs; inconclusive means weak or mixed curves, or effect the other way; inactive means flat fitted curve, though single readings scatter.
On the % scale 0 is the no-effect control and ±100 the full control effect; potency means the concentration at half of the fitted maximal effect.

Experiment: qHTS RealTime-Glo MT Cell Viability Assay in HepG2 cells - 40 hour (AID 1224870); further: nearly all actives have a fitted effect of over 50% in size
Conditions: RealTime-Glo luminescence; series mostly up to 76.8 µM; activity change, negative = cytotoxic: at the top concentration
Procedure, shortened: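 Real-time viability: cells seeded at 600 per well together with NanoLuc and cell-permeant prosubstrate, compounds added after 5 h incubation. Luminescence tracked at 0, 8, 16, 24, 32 and 40 h of exposure.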
For `CCC[CH2][Sn]([CH2]CCC)([O]C(C)=O)[O]C(C)=O`, the Potency was 0.175 µM (active). With `[F][Sn]([c]1ccccc1)([c]1ccccc1)[c]1ccccc1` the Potency was 0.219 µM (active). In the case of `CC(=O)[O-].CC(=O)[O-].O.O.[Zn+2]`, the “activity change, negative = cytotoxic” value is reported as 5.68% (inactive). In the case of `CO/N=C(\C(=O)OC)c1ccccc1CO/N=C(\C)c1cccc(C(F)(F)F)c1`, the “activity change, negative = cytotoxic” value is reported as -3.55% (inactive). With `CNC(=O)/C=C(\C)OP(=O)(OC)OC` the “activity change, negative = cytotoxic” value was 1.19% (inactive). In the case of `Nc1ccccc1-c1ccccc1`, the “activity change, negative = cytotoxic” value is reported as 1.44% (inactive). In the case of `O.O.O.O=C([O-])[C@H]([O-])[C@@H]([O-])C(=O)[O-].O=C([O-])[C@H]([O-])[C@@H]([O-])C(=O)[O-].[K+].[K+].[Sb+3].[Sb+3]`, the “activity change, negative = cytotoxic” value is reported as -13.4% (inactive). With `O=S(=O)(NS(=O)(=O)C(F)(F)F)C(F)(F)F` the “activity change, negative = cytotoxic” value was -22.6% (inactive). For `O=C(NC(=O)c1ccccc1Cl)Nc1ccc(OC(F)(F)F)cc1`, the “activity change, negative = cytotoxic” value was -3.22% (inactive). For `CCC(C)Nc1c([N+](=O)[O-])cc(C(C)(C)C)cc1[N+](=O)[O-]` (centres undefined), the “activity change, negative = cytotoxic” value was -4.46% (inactive). In the case of `C[C@H]1[C@H](c2ccc(Cl)cc2)SC(=O)N1C(=O)NC1CCCCC1`, the “activity change, negative = cytotoxic” value is reported as -6.61% (inactive). In the case of `CC(C)(C)c1ccc(OP(=O)(Oc2ccccc2)Oc2ccccc2)cc1`, the “activity change, negative = cytotoxic” value is reported as -0.347% (inactive). For `Clc1ccc(C(c2ccc(Cl)cc2)C(Cl)Cl)cc1`, the “activity change, negative = cytotoxic” value was 2.76% (inactive). For `CC1=C2C[C@H]3[C@@H](CC=C4C[C@@H](O)CC[C@@]43C)[C@@H]2CC[C@]12O[C@@H]1C[C@H](C)CN[C@H]1[C@H]2C`, the “activity change, negative = cytotoxic” value was -10.4% [at 35.3 µM] (inactive). In the case of `Oc1cccc(Cl)c1Cl`, the “activity change, negative = cytotoxic” value is reported as 4.18% (inactive). With `Cc1c([N+](=O)[O-])c(C)c([N+](=O)[O-])c(C(C)(C)C)c1[N+](=O)[O-]` the “activity change, negative = cytotoxic” value was -5.99% (inactive). For `CCOC(=O)Cc1ccccc1`, the “activity change, negative = cytotoxic” value was 0.141% (inactive). For `CCC(OC(C)=O)C(CC(C)NC)(c1ccccc1)c1ccccc1` (centres undefined), the Potency was 62.2 µM (active). In the case of `CCC(C)c1cccc(C(C)CC)c1O` (centres undefined), the “activity change, negative = cytotoxic” value is reported as 0.787% (inactive). In the case of `Nc1ccc(N=Nc2ccccc2)cc1`, the “activity change, negative = cytotoxic” value is reported as -0.236% (inactive). In the case of `Oc1ccc2[nH]cc(CCCCN3CC=C(c4ccccc4)CC3)c2c1`, the “activity change, negative = cytotoxic” value is reported as -19.9% [at 35.3 µM] (inactive). For `CC1CN1` (centres undefined), the “activity change, negative = cytotoxic” value was -4.34% (inactive). In the case of `C[C@]12CC[C@H]3[C@@H](CCC4=CC(=O)CC[C@@H]43)[C@@H]1CC[C@@H]2OC(=O)CCc1ccco1`, the “activity change, negative = cytotoxic” value is reported as 1.95% [at 35.3 µM] (inactive). For `O.O.O.O.O.O.O.O=S(=O)([O-])[O-].[Co+2]`, the “activity change, negative = cytotoxic” value was 19.8% (inactive). For `Cc1c([N+](=O)[O-])cc2c(c1[N+](=O)[O-])C(C)(C)CC2(C)C`, the “activity change, negative = cytotoxic” value was -4.93% (inactive). With `COP(=S)(NC(C)C)Oc1ccc(C)cc1[N+](=O)[O-]` (centres undefined) the “activity change, negative = cytotoxic” value was -7.64% (inactive). For `O=[N+]([O-])c1ccc(Cl)c(Cl)c1Cl`, the “activity change, negative = cytotoxic” value was 1.67% (inactive). With `CN1CCc2cc3c(cc2C1O)OCO3` (centres undefined) the “activity change, negative = cytotoxic” value was -6.66% (inactive). With `ClC(Cl)C(Cl)(Cl)Cl` the “activity change, negative = cytotoxic” value was 1.43% (inactive).
